# Measurements taken from PubChem BioAssay (NCI).
# Several values for one entry are separate records, joined by “and”; a condition that tells them apart may be missing. Equal entries are not always repeated. This is part of a sample that, as a whole, favours compounds with a hit. Of some 79,000 tested, about 15% had one in any assay. A structure can be active in one record and inactive in another. Activity calls are given as the source filed them. No stated cut-off is given here; in the data, active means growth inhibition above about 70%; inactive means the rest.
# What was measured:
# [1] = NCI Yeast Anticancer Drug Screen. Data for the rad50 strain (AID 155);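 further: 0% = growth of vehicle-only cultures of the same strain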; details: S. cerevisiae rad50 strain growth inhibition, stronger effect = higher value
# Method in brief: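 Growth of the mutant yeast was measured after compound exposure and referenced to vehicle-treated cultures.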
# [2] = NCI Yeast Anticancer Drug Screen. Data for the mec2-1 strain (AID 157); details: S. cerevisiae mec2-1 strain, stronger effect = higher value
# Method in brief: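 mec2-1 yeast strain, carrying an alteration in DNA damage repair or cell cycle control, was exposed to compounds; growth inhibition was measured relative to vehicle-treated controls.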
# [3] = NCI Yeast Anticancer Drug Screen. Data for the sgs1 mgt1 strain (AID 161);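 further: 0% = growth of cultures given vehicle only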; details: S. cerevisiae sgs1 mgt1 strain, stronger effect = higher value
# Method in brief: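 Percent growth inhibition was derived by comparing compound-exposed mutant yeast with vehicle-exposed cultures. The strain carries alterations in DNA damage repair.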
# [4] = NCI Yeast Anticancer Drug Screen. Data for the cln2 rad14 strain (AID 165);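 further: 0% = growth equal to vehicle treated cultures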; details: S. cerevisiae cln2 rad14 strain, stronger effect = higher value
# Method in brief: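 Yeast carrying cln2 and rad14 alterations (cell cycle control and DNA damage repair) were exposed to compounds. Growth inhibition was measured against vehicle-treated controls.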
# [5] = NCI Yeast Anticancer Drug Screen. Data for the bub3 strain (AID 167); details: S. cerevisiae bub3 mutant strain, stronger effect = higher value
# Method in brief: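 Whole-cell yeast assay. The mutant strain was incubated with compounds, and growth inhibition was determined by comparison with vehicle-treated cells.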
# [6] = NCI Yeast Anticancer Drug Screen. Data for the mlh1 rad18 strain (AID 175); details: S. cerevisiae mlh1 rad18 strain growth inhibition, stronger effect = higher value
# Method in brief: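 Growth inhibition of the yeast strain was measured after compound exposure and expressed relative to vehicle-treated controls. The strain carries defined defects in DNA damage repair.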
# [7] = at 5.0 µM (retest, dose inferred, filed as 0.5)
# [8] = at 50.0 µM (retest, dose inferred, filed as 5.0)
Compound,"growth inhibition [1, 7]","growth inhibition [1, 8]",growth inhibition ([1]; at 50.0 µM),"growth inhibition [2, 7]","growth inhibition [2, 8]",growth inhibition ([2]; at 50.0 µM),"growth inhibition [3, 7]","growth inhibition [3, 8]",growth inhibition ([3]; at 50.0 µM),"growth inhibition [4, 7]","growth inhibition [4, 8]",growth inhibition ([4]; at 50.0 µM),"growth inhibition [5, 7]","growth inhibition [5, 8]",growth inhibition ([5]; at 50.0 µM),"growth inhibition [6, 7]","growth inhibition [6, 8]",growth inhibition ([6]; at 50.0 µM)
CC(C)C(=O)CP(=O)(O)O,-10% (inactive),6% (inactive),-18.1% (inactive),8% (inactive),-2% (inactive),-22.6% (inactive),-9% (inactive),-4% (inactive),-30.5% (inactive),-31% (inactive),-13% (inactive),70.2% (active),7% (inactive),4% (inactive),-21.6% (inactive),7% (inactive),9% (inactive),-7.2% (inactive)
COC1OC(COC(C)=O)C(OC(C)=O)C(OC(C)=O)[C]1(OC(C)=O)[Hg][O]C(C)=O (centres undefined),99% (active),99% (active),99.3% (active),100% (active),100% (active),98.5% (active),99% (active),99% (active),99.7% (active),99% (active),98% (active),99.4% (active),99% (active),99% (active),97.8% (active),99% (active),99% (active),99.7% (active)
CCCCCCCC/C=C\CCCCCCCCN1CC(C(=O)[O][Pb]([CH2]C)([CH2]C)[CH2]C)CC1=O (centres undefined),7% (inactive),77% (active),30.1% (inactive),5% (inactive),80% (active),28.8% (inactive),10% (inactive),79% (active),65.9% (inactive),5% (inactive),66% (inactive),9.45% (inactive),4% (inactive),82% (active),23.3% (inactive),1% (inactive),72% (active),65.7% (inactive)
CN(C)c1ccc(N=Cc2c([O-])ccc3ccccc23)cc1.[C-]#[O+].[C-]#[O+].[Ir],1% (inactive),1% (inactive),83.4% (active),15% (inactive),15% (inactive),60.4% (inactive),-17% (inactive),-17% (inactive),78.3% (active),3% (inactive),3% (inactive),77.1% (active),2% (inactive),2% (inactive),82.5% (active),9% (inactive),9% (inactive),71.1% (active)
CCN1/C(=C\c2ccc3cc(C)ccc3[n+]2CC)[Se]c2ccccc21,98% (active),98% (active),99.2% (active),100% (active),100% (active),99.4% (active),95% (active),99% (active),99.5% (active),98% (active),94% (active),99.5% (active),95% (active),99% (active),97% (active),99% (active),99% (active),99.5% (active)
C[n+]1c(/C=C/c2ccc(O)c(O)c2)[se]c2ccccc21,12% (inactive),72% (active),77.7% (active),3% (inactive),80% (active),70.6% (active),48% (inactive),81% (active),82.7% (active),19% (inactive),53% (inactive),66.9% (inactive),-3% (inactive),61% (inactive),56.1% (inactive),18% (inactive),80% (active),77% (active)
CCOCCOC(=O)Cc1ccccc1,5% (inactive),42% (inactive),64.3% (inactive),2% (inactive),6% (inactive),98.3% (active),-1% (inactive),6% (inactive),46.9% (inactive),4% (inactive),16% (inactive),55.6% (inactive),7% (inactive),12% (inactive),94% (active),6% (inactive),19% (inactive),95.5% (active)
Ic1cccc2c1[se]c1ccccc12,-8% (inactive),22% (inactive),25.2% (inactive),8% (inactive),20% (inactive),-4.05% (inactive),0% (inactive),40% (inactive),6.7% (inactive),5% (inactive),-28% (inactive),-27.8% (inactive),-3% (inactive),27% (inactive),-11.3% (inactive),9% (inactive),75% (active),2.15% (inactive)
CC(C)(C)OC(=O)NC(CSC(c1ccccc1)(c1ccccc1)c1cccs1)C(=O)O (centres undefined),7% (inactive),97% (active),95.7% (active),17% (inactive),99% (active),69.2% (inactive),7% (inactive),99% (active),96.5% (active),23% (inactive),99% (active),78.8% (active),9% (inactive),99% (active),14.2% (inactive),12% (inactive),99% (active),83.2% (active)
CC(C)=[CH][Sb]([Br])([CH]=C(C)C)([CH]=C(C)C)[CH]=C(C)C,-1% (inactive),11% (inactive),50.8% (inactive),-4% (inactive),17% (inactive),33.7% (inactive),-4% (inactive),14% (inactive),18.9% (inactive),-8% (inactive),3% (inactive),-17.4% (inactive),11% (inactive),13% (inactive),30.7% (inactive),-7% (inactive),12% (inactive),24.4% (inactive)
CCOC(=O)c1ccccc1N,6% (inactive),4% (inactive),-2.65% (inactive),2% (inactive),1% (inactive),1.2% (inactive),-10% (inactive),1% (inactive),-5.7% (inactive),2% (inactive),-4% (inactive),45.8% (inactive),0% (inactive),6% (inactive),7.7% (inactive),-1% (inactive),4% (inactive),-17.9% (inactive)
OC(c1cc2c(c3ccccc13)CCCC2)C1CCCCN1 (centres undefined),-4% (inactive),17% (inactive),64.5% (inactive),-1% (inactive),12% (inactive),42.4% (inactive),3% (inactive),47% (inactive),68% (inactive),1% (inactive),21% (inactive),79.7% (active),0% (inactive),18% (inactive),59% (inactive),0% (inactive),41% (inactive),95.5% (active)
c1ccc([CH2][Pb]([c]2ccccc2)([c]2ccccc2)[c]2ccccc2)cc1,96% (active),96% (active),97.2% (active),97% (active),99% (active),99.2% (active),97% (active),98% (active),98.7% (active),95% (active),95% (active),98.5% (active),98% (active),97% (active),99% (active),97% (active),97% (active),99.2% (active)
Oc1cc(Cl)c(Cl)cc1Cl,30% (inactive),98% (active),98.5% (active) and 53% (inactive),12% (inactive),99% (active),98.8% (active) and 98.6% (active),17% (inactive),99% (active),99.1% (active) and -3.1% (inactive),0% (inactive),99% (active),97.5% (active) and 96.4% (active),-2% (inactive),99% (active),98.1% (active) and 97.2% (active),18% (inactive),100% (active),98.8% (active) and 52.5% (inactive)
COc1ccccc1[As]=O (centres undefined),1% (inactive),99% (active),99.3% (active),-12% (inactive),99% (active),99.6% (active),8% (inactive),99% (active),99.5% (active),-14% (inactive),99% (active),98.6% (active),12% (inactive),99% (active),99.2% (active),25% (inactive),99% (active),99.4% (active)
O=c1ccn(C2OC(CO)C(O)C2O)c(=O)[n]1[Hg][c]1ccccc1 (centres undefined),99% (active),99% (active),90.8% (active),100% (active),99% (active),89.7% (active),100% (active),100% (active),85.8% (active),99% (active),99% (active),88.3% (active),100% (active),99% (active),84.3% (active),98% (active),98% (active),91.8% (active)
[Cl][Hg][Cl].c1cnccn1,39% (inactive),97% (active),92.2% (active),40% (inactive),98% (active),93.8% (active),99% (active),99% (active),94.3% (active),80% (active),97% (active),93.2% (active),99% (active),99% (active),93.2% (active),32% (inactive),99% (active),93% (active)
COc1cc(C=Nc2ccc(-c3csc(COc4ccccc4)n3)cc2)ccc1N(CCCl)CCCl,12% (inactive),88% (active),89.7% (active),11% (inactive),92% (active),88.1% (active),8% (inactive),93% (active),86.2% (active),2% (inactive),85% (active),84.2% (active),17% (inactive),88% (active),86% (active),77% (active),92% (active),90.6% (active)
